Here are results for 39 compounds from PubChem BioAssay (NCATS).

“And” between values parts separate entries of the source, which are not always exact repeats. Equal entries are not always repeated. Records with an inconclusive call do not appear. Some compounds were tested as several samples or in several runs, with calls that do not always agree. The source made the active and inactive calls. Calls follow the shape of the full dose curve.
Potency is read from the fitted curve at half-maximal effect.

The nature of this assay: Primary qHTS to identify inhibitors of SARS-CoV-2 cell entry (AID 1645846). Also: nearly all actives have a fitted effect of over 45% in size. The settings on record: SARS-CoV-2 pseudovirus cell entry assay, luminescence; activity change, negative = inhibition: at 57.1 µM (top of the series) unless noted; series mostly up to 57.1 µM. A digest of the protocol: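 HEK293 cells stably expressing human ACE2, pre-treated 1 h with compound, then infected with MLV particles pseudotyped with Wuhan-Hu-1 spike (C-terminal 19-aa truncation). Luciferase luminescence after 48 h at 37 °C, normalised to spike PP and bald PP.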
Regarding `COc1cc(C)c(Sc2cnc(NC(=O)c3ccc(CNC(C)C(C)(C)C)cc3)s2)cc1C(=O)N1CCN(C(C)=O)CC1` (stereo not given), the Potency was 12.6 µM (active).

For `COc1cc2nc(N3CCCN(C)CC3)nc(NC3CCN(Cc4ccccc4)CC3)c2cc1OC`, the Potency is 3.16 µM (active).

With `C=CCc1cccc(/C=N/NC(=O)CN2CCN(Cc3ccccc3)CC2)c1O`, the Potency was 31.6 µM (active).

In the case of `C[C@@]12O[C@@H](C[C@]1(O)CO)n1c3ccccc3c3c4c(c5c6ccccc6n2c5c31)CNC4=O`, the Potency is 1.41 µM (active).

As for `Cc1ccc(C(=O)N(CCCN)[C@@H](c2nc3cc(Cl)ccc3c(=O)n2Cc2ccccc2)C(C)C)cc1`, the activity change, negative = inhibition is -95.6%.

Consider `Nc1ccccc1NC(=O)c1ccc(CNc2nccc(-c3cccnc3)n2)cc1`, for which the Potency result is “inactive”.

Regarding `COc1cc2c(cc1O)CC[C@@H]1[C@@H]2CC[C@]2(C)[C@@H](O)CC[C@@H]12`, the activity change, negative = inhibition was -26.7%.

Turning to `COCCNCCCn1c(C(=O)CF)c(-c2ccc(C)cc2)c2c(N)ncnc21`, the Potency entry is “inactive”.

On to `CC(=O)OCCN1C(=O)c2c(C)nc3ccc(S(=O)(=O)N4CCOCC4)cc3c2C1=O`, for which the activity change, negative = inhibition came to 2.17%.

As for `CN(C)CCN(C)C(=O)c1ccc(NC(=O)Nc2ccc(-c3nc(N4CCOCC4)c4ccn(CC(F)(F)F)c4n3)cc2)cc1`, the activity change, negative = inhibition was -96.8%.

For `Cc1c(C(=O)Nc2ccc(N3C[C@@H](C)O[C@@H](C)C3)nc2)cccc1-c1ccc(OC(F)(F)F)cc1`, the Potency result was “inactive and 12.6 µM (active)”.

On to `CCc1cncnc1N1CCN(Cc2nc3ccc(C(F)(F)F)cc3[nH]2)CC1`, for which the Potency was 28.2 µM (active).

As for `CN1CCN(c2ccc([N+](=O)[O-])c3no[n+]([O-])c23)CC1`, the activity change, negative = inhibition was -23.8%.

As for `CCCCOCCOc1nc(-c2ccc(C(=O)O)c(F)c2)sc1C`, the activity change, negative = inhibition is -25.8%.

As for `COc1ccc2c(c1)CC[C@@H](CN(C)CC(=O)O)[C@H]2c1ccccc1`, the Potency result is “inactive”.

For the compound `C=CCn1c(=O)c2cnc(Nc3ccc(N4CCN(C)CC4)cc3)nc2n1-c1cccc(C(C)(C)O)n1`, the Potency was 1.41 µM (active).

Regarding `CCC(=O)N1CCN(c2ccc(-n3c(=O)ccc4cnc5ccc(-c6cnc7ccccc7c6)cc5c43)cc2C(F)(F)F)CC1`, the activity change, negative = inhibition was -91.2% [at 27.1 µM].

`CC(=O)N[C@@H](CCC(N)=O)C(=O)O`: the activity change, negative = inhibition is -25.1%.

Consider `COc1cc(OC2CCN(C)CC2)ccc1Nc1ncc2c(n1)n(C1CCCC1)c(=O)n2C`, for which the Potency was 28.2 µM (active).

Take `CC(C)CC(=O)Nc1n[nH]c2c1CN(C(=O)C1CCN(C)CC1)C2(C)C`: the Potency is 5.62 µM (active).

`CC1=C[C@@H]2[C@@H]([C@@H](O)C[C@@]3(C)[C@H]2C[C@@H](C)[C@]3(O)C(=O)CO)[C@@]2(C)Cc3cnn(-c4ccccc4)c3C=C12`: the Potency entry was “inactive”.

Consider `O=C(Nc1ccc(OC(F)(F)F)cc1)c1sccc1NCc1ccnc2ccccc12`, for which the activity change, negative = inhibition is -18%.

For the compound `NC(=O)c1ccc(N(C(N)=O)c2c(F)cccc2F)nc1-c1ccc(F)cc1F`, the activity change, negative = inhibition is -20.8%.

For `O=C(c1ccc(Nc2nccc(-c3cc4ccccc4s3)n2)cc1)N1CCC(N2CCCC2)CC1`, the Potency was 11.2 µM (active).

With `COc1cc2nccc(Oc3ccc(NC(=O)Nc4cc(C)on4)c(Cl)c3)c2cc1OC`, the Potency is 14.1 µM (active).

In the case of `O=C(O)c1ccc(O)c2ncc(N3CCOCC3)cc12`, the Potency was 28.2 µM (active).

On to `CCCOC(=O)c1ccc(O)cc1`, for which the Potency result is “inactive”.

On to `C[C@@H](Oc1cc(-n2cnc3ccc(CN4CCN(C)CC4)cc32)sc1C(N)=O)c1ccccc1C(F)(F)F`, for which the activity change, negative = inhibition was -97%.

Consider `CC(C)(C)c1cc(C(=O)O)c(NC(=O)Nc2ccc3[nH]ncc3c2)s1`, for which the Potency entry was “inactive”.

Regarding `COCCn1c2c([n+](Cc3cnccn3)c1C)C(=O)c1ccccc1C2=O`, the activity change, negative = inhibition is -98.5%.

With `Cc1ccccc1N=Nc1ccc(N=Nc2c(O)ccc3ccccc23)c(C)c1`, the activity change, negative = inhibition was -23%.

Consider `O=C1[C@H](Cc2ccc(O)cc2)N2C(=O)CCN(C(=O)NCc3ccccc3)[C@H]2CN1Cc1cccc2ccccc12`, for which the activity change, negative = inhibition is -93.3%.

For the compound `COC(=O)c1ccc2c(C(=Nc3ccc(N(C)C(=O)CN4CCN(C)CC4)cc3)c3ccccc3)c(O)[nH]c2c1`, the Potency is 17.8 µM (active) and the activity change, negative = inhibition was -18.4%.

Regarding `CCN1CCN(CC(=O)Nc2ccc(-c3cccc4c(=O)cc(N5CCOCC5)oc34)c3sc4ccccc4c23)CC1`, the Potency was 5.62 µM (active).

On to `COc1c(C)cnc(Cn2cnc3c(Cl)nc(N)nc32)c1C`, for which the activity change, negative = inhibition was -96.5%.

Regarding `CC[C@@H]1C(=O)N(C)c2cnc(Nc3ccc(C(=O)NC4CCN(C)CC4)cc3OC)nc2N1C1CCCC1`, the activity change, negative = inhibition is -96.8%.

Consider `NC(=O)C1CCCc2c1[nH]c1ccc(Cl)cc21` (stereo not given), for which the Potency result was “inactive”.

Turning to `CCC(C)(Oc1ccc(C2(c3ccc(OC(C)(CC)C(=O)O)cc3)CCCCC2)cc1)C(=O)O` (stereo not given), the Potency entry was “inactive”.

With `CN(C)CCCN=c1c2ccccc2n(C)c2[nH]c(=O)n(C)c(=O)c12`, the Potency was 31.6 µM (active).
